L3MBTL1 block: inhibitors of human L3MBTL1. Q9Y468. AlphaScreen L3MBTL1–H3K9me1 peptide binding. Potency, µM (highest dose often 57.1 µM), without a hit: at the highest dose activity, negative = inhibition, actives largely listed as inhibitors. 0.66% of 230,000 active; note: % is set by controls: 0 for no effect and ±100 for the full control effect; nearly all actives have a fitted effect of over 60% in size
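AlphaScreen proximity signal between nickel-chelate acceptor and streptavidin donor beads (final 10 ug/mL) reports binding of 50 nM L3MBTL1 to 75 nM biotin-H3 K9me1 peptide; complex incubated with compounds 30 min at room temperature; cefsulodin titration as control.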
G9a inh: blocks human histone lysine methyltransferase G9a | G9a H3K9 monomethylation, AlphaScreen, 2 h | Potency, µM (series often up to 102 µM), for inactives: at the top dose activity, negative = inhibition, actives largely listed as inhibitors | 8.8% of 350,000 active | AID 504332; note: % is set by controls: 0 for no effect and ±100 for the full control effect; nearly all actives have a fitted effect of over 75% in size
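AlphaScreen read-out: biotin-H3K9 peptide (500 nM) methylation by 20 nM enzyme with 20 uM SAM, 2 h at room temperature after 15 min compound preincubation; anti-monomethyl H3K9 antibody plus donor/acceptor beads, 10 min dark.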
BAZ2B block: inhibitors of human BAZ2B bromodomain; Q9UIF8; AlphaScreen BAZ2B-H3K14Ac peptide displacement; Potency, µM (doses to about 114 µM), without a hit: at the highest dose activity change, negative = inhibition, hits mostly inhibitors; 4.4% of 360,000 active; AID 504333; note: % is set by controls: 0 for no effect and ±100 for the full control effect; nearly all actives have a fitted effect of over 60% in size
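AlphaScreen luminescence quantifies BAZ2B engagement of H3K14Ac peptide; the protein and biotinylated peptide are both at 50 nM final, buffer PBS pH 7.4 with 0.01% Tween-20, all steps at room temperature.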
HP1b chromo inh: inhibitors of HP1-beta chromodomain binding to methylated histone tails; 0.56% of 390,000 active; AlphaScreen HP1-beta / biotin-H3K9me3 peptide binding; Potency, µM (highest dose often 114 µM), for inactives: at the top dose activity change, negative = inhibition, most hits filed as inhibitors; P83916; note: nearly all actives have a fitted effect of over 70% in size
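AlphaScreen: HP1-beta (50 nM) preformed 30 min with biotin-H3(1-18)K9me3 peptide (50 nM) in PBS pH 7.4, 0.01% Tween-20. Compound added for 30 min at RT, then streptavidin donor/nickel chelate acceptor beads (10 ug/mL) for 30 min.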
JMJD2A Tudor: blocks the human JMJD2A Tudor domain; O75164; AlphaScreen JMJD2A-Tudor / H3K4me3 peptide binding; Potency, µM (highest dose often 114 µM), for the others: top-dose activity change, negative = inhibition, most hits filed as inhibitors; 4.4% of 390,000 active; AID 504339; note: % is set by controls: 0 for no effect and ±100 for the full control effect; nearly all actives have a fitted effect of over 50% in size
Target sequence (O75164 whole entry, looked up, the tested form may be a part): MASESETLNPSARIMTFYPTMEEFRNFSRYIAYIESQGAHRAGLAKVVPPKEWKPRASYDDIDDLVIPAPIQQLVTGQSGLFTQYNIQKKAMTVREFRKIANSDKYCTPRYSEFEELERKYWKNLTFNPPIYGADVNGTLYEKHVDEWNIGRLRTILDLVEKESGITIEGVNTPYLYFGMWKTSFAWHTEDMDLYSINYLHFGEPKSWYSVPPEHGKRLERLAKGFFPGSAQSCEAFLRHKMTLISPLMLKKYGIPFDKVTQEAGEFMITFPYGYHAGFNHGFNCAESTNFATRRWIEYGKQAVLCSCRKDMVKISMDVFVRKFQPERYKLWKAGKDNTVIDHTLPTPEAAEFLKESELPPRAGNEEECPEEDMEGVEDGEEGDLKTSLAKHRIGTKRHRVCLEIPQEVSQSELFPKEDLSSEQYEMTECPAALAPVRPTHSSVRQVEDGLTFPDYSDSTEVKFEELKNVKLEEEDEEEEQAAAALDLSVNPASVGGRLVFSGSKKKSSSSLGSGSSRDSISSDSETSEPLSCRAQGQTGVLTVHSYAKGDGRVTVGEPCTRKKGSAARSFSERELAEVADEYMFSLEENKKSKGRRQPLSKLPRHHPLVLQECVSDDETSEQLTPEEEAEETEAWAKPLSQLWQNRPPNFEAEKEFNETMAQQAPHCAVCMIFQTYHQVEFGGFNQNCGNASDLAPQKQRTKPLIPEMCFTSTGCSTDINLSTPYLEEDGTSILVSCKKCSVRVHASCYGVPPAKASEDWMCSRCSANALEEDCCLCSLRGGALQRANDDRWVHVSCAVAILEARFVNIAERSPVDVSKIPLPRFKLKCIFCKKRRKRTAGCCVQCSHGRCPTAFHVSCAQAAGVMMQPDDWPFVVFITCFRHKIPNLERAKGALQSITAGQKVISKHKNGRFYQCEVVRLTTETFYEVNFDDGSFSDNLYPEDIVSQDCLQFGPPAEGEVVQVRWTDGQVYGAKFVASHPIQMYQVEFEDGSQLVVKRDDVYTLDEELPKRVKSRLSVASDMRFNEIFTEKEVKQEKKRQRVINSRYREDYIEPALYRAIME
Numbers without * were called inactive; ? = inconclusive; nt = not tested or not shown; ! = a repeat was not active; [ ] = dose if it differs, or a comment. A selection: hits, their analogues and other compounds. The true share with any hit is near 11%. Calls come from the whole dose curve; as a rule, active = well fitted inhibition curve with a large enough effect; inconclusive = small, poorly fitted or top-dose-only effect; inactive = no such curve, though single readings can be large or run the other way. Potency is the fitted concentration of half-maximal effect.

SMILES	L3MBTL1 block	G9a inh	BAZ2B block	HP1b chromo inh	JMJD2A Tudor
CCc1ccc(N=C2NC(=O)/C(=C/c3cc(OC)c(O)c(OC)c3)S2)cc1	-4.7%	?	?	12.3%	-21.8%
FC(F)(F)c1ccc(Cl)c(-n2c(-c3cc(-c4ccco4)[nH]n3)n[nH]c2=S)c1	nt	15.8µM*	-38.3%	11.1%	-30.2%
O=[N+]([O-])c1ccc(Nc2nc(NCCO)nc(N3CCCC3)n2)cc1	nt	44.7µM*	2.6%	20.0%	-6.3%
c1ccc(-n2cnc3cc(NCc4cccs4)ccc32)cc1	-20.2%	-6.7%[2.33 µM]	50.1µM*	-32.1%	56.2µM*
C/C(=N\NC(=S)Nc1cccc(C)c1)c1cccc(N)c1	-1.9%	?	?	?	?
Cc1ccc(OCc2ccc(-c3nc(C#N)c(N4CCC(C)CC4)o3)o2)cc1	nt	10µM*	?	-21.3%	-33.8%
Cc1ccn2c(Nc3c(C)cccc3C)c(-c3ccsc3)nc2c1	nt	10µM*	-36.0%	-20.0%	?
CN(C)CCn1c2c(c(SCC(=O)Nc3ccc(F)cc3F)nc1=O)CCC2	nt	-2.1%[59 µM]	-0.7%	34.3%	-15.3%
CN1CCc2c(sc3c2c(=O)n(-c2ccccc2)c2nnc(SCc4ccccc4)n32)C1	nt	?	-20.3%	22.6%	89.1µM*
CCN(Cc1ccccc1)C(=O)CCS(=O)(=O)c1cc2c(cc1Cl)NC(=O)CO2	2.5%	50.1µM*!	4.4%	50.1%	-3.5%
Cc1ccccc1NC(=S)N(CCCN1CCOCC1)Cc1ccccn1	-3.1%	-10.1%[59 µM]	-2.9%	-6.4%	3.55µM*
Cc1ccc(CSc2ccc(-c3ccc4c(c3)OCO4)nn2)cc1	-9.9%	50.1µM*	-2.3%	19.2%	7.5%
COc1ccc(OC)c(CNS(=O)(=O)c2ccc3[nH]c4c(c3c2)CCCCC4)c1	nt	12.6µM*	?	?	35.5µM*
COc1cc(C2C(C(=O)Nc3ccc(C)cc3C)=C(C)Nc3nc4ccccc4n32)cc(OC)c1OC (stereo not given)	nt	?	1.5%	30.0%	-8.9%
CC(=O)c1cccc(-n2c(CCC(=O)O)ccc2-c2ccccc2)c1	nt	39.8µM*	-23.6%	16.5%	-18.5%
Cc1cccc(-n2c(O)c(C=Nc3cc(O)ccc3C)c3ccccc3c2=O)n1	-6.6%	6.7%	-23.5%	-29.9%	?
Cc1c(C)c2c(OCC(=O)NCC(=O)NCC(=O)O)cc3c(c2oc1=O)CCC(C)(C)O3	nt	18.5%	2.4%	17.1%	20µM*
CCOC(=O)c1c(NC(=O)C2CCCCC2C(=O)O)sc2c1CCCCC2 (stereo not given)	8.1%[11.4 µM]	-45.0%	?	-1.8%	-26.8%
Cc1ccc(Cl)cc1NC(=O)Cn1nc2c(cc1=O)CC(C)CC2 (stereo not given)	nt	13.8%[59 µM]	3.0%	23.9%[57 µM]	-5.2%
CCc1ccc(CNC(=O)CC2C(=O)NCCN2Cc2ccccc2F)nc1 (stereo not given)	nt	79.4µM*	-18.8%	51.3%	-14.6%
CCC(=O)NC(c1ccc(OC)c(OC)c1)c1cc(Cl)c2cccnc2c1O (stereo not given)	16.3%	nt	39.8µM*	41.3%	-24.0%
CSc1nc(NCc2ccco2)c2ccccc2n1	nt	?	-33.2%	-29.0%	-13.0%[11.4 µM]
Cc1cccc(NC(=O)c2cnc3sc(N4CCCC4)nn3c2=O)c1C	nt	9.5%[59 µM]	3.9%	49.6%	1.0%
COC(=O)C1=C(C)N(CCc2ccc(OC)c(OC)c2)C(=O)/C1=C\c1ccc(O)cc1	-1.5%	10µM*	?	-12.8%	?
O=[N+]([O-])c1ccc(N2CCCCC2)cc1N1CCOCC1	-7.7%	-13.5%	-9.2%[57.1 µM]	-1.9%	-18.5%
O=C(c1cc(-c2ccccc2)nc2ccccc12)N1CCN(c2ccccc2O)CC1	nt	nt	-38.5%	1.5%	?
NC(=O)c1nc(-c2ccc(F)c(F)c2)nc2c1[nH]c(=O)n2-c1cccc(Cl)c1	nt	8.9%[59 µM]	1.9%	34.2%	-10.1%
O=C(O)c1cccnc1SCc1ccc([N+](=O)[O-])cc1	nt	-2.1%	-5.9%	62.5%	2.3%
COc1ccc(N2CCN(C(=O)C(=O)c3c(C)[nH]c4ccccc34)CC2)cc1	nt	39.8µM*	?	-4.1%[57 µM]	?

Source: PubChem BioAssay (National Center for Advancing Translational Sciences (NCATS))
